The results in this text go back to PubChem BioAssay (NCI).

Compounds without any hit were thinned out: in the full panel of roughly 79,000, 15% have a hit. A number with no mark means an inactive call. Activity calls are given as the source filed them. Rule as the data show it: active = growth inhibition above about 70%; inactive = the rest.

The nature of assay [1]: NCI Yeast Anticancer Drug Screen. Data for the rad50 strain (AID 155).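 Also: 0% = growth of vehicle-only cultures of the same strain.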 Conditions: S. cerevisiae rad50 strain growth inhibition, active compounds read high. An outline of the steps: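 Cells are treated with compound, grown, and their growth is then scored against vehicle-only cultures of the same repair-deficient yeast strain.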
Assay [2] is described as follows: NCI Yeast Anticancer Drug Screen. Data for the mec2-1 strain (AID 157). Conditions: S. cerevisiae mec2-1 strain, active compounds read high. An outline of the steps: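 Each compound was tested on mec2-1 yeast, a strain altered in DNA damage repair or cell cycle control. Growth inhibition is reported relative to vehicle.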
A short description of assay [3]: NCI Yeast Anticancer Drug Screen. Data for the sgs1 mgt1 strain (AID 161).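 Also: 0% = growth of cultures given vehicle only.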 The note with it: S. cerevisiae sgs1 mgt1 strain, active compounds read high. The gist of the method: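 Mutant yeast exposed to compound; growth scored against vehicle-only wells.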
A short description of assay [4]: NCI Yeast Anticancer Drug Screen. Data for the cln2 rad14 strain (AID 165).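 Also: 0% = growth equal to vehicle treated cultures.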 The note with it: S. cerevisiae cln2 rad14 strain, active compounds read high. The gist of the method: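 Test compounds were added to cln2 rad14 yeast cultures; inhibition of growth was then determined by comparison with vehicle treatment.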
The nature of assay [5]: NCI Yeast Anticancer Drug Screen. Data for the bub3 strain (AID 167). The note with it: S. cerevisiae bub3 mutant strain, active compounds read high. An outline of the steps:
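Part of a panel of yeast mutants defective in DNA damage repair or cell cycle regulation. Each strain is grown with compound, and inhibition is calculated relative to solvent-treated cultures.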

The nature of assay [6]: NCI Yeast Anticancer Drug Screen. Data for the mlh1 rad18 strain (AID 175). Conditions: S. cerevisiae mlh1 rad18 strain growth inhibition, active compounds read high. An outline of the steps:
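Inhibition values reflect reduced growth of mutant yeast versus vehicle-treated controls following compound exposure; the mutations affect DNA damage repair.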

Setting [7] is: at 5.0 µM (retest, dose inferred, filed as 0.5).
The mark [8] stands for this setting: at 50.0 µM (retest, dose inferred, filed as 5.0).

As to `Cc1ccc(NC(=S)SCc2ccco2)cc1Cl`, the growth inhibition in assay [1] (setting [7]) was 22%; in assay [1] (setting [8]) it was 99% (active); in assay [1] (at 50.0 µM), 99.5% (active); in assay [2] (setting [7]), 5%; in assay [2] (setting [8]), 99% (active); in assay [2] (at 50.0 µM), 99.8% (active). In addition, the growth inhibition was 12% in assay [3] (setting [7]); 99% (active) in assay [3] (setting [8]); 99.7% (active) in assay [3] (at 50.0 µM); -3% in assay [4] (setting [7]); 99% (active) in assay [4] (setting [8]); 99.5% (active) in assay [4] (at 50.0 µM). The growth inhibition in assay [5] (setting [7]) is -3%; in assay [5] (setting [8]) it was 99% (active); in assay [5] (at 50.0 µM), 99.7% (active); in assay [6] (setting [7]), 20%; in assay [6] (setting [8]), 99% (active); in assay [6] (at 50.0 µM) it was 99.6% (active).

For `O=C(CSc1nnc(Cc2ccccc2)o1)Nc1ccc(Cl)cc1[N+](=O)[O-]`, the growth inhibition in assay [1] (setting [7]) was 1%; in assay [1] (setting [8]) it was 56%; in assay [1] (at 50.0 µM), 83% (active); in assay [2] (setting [7]), -13%; in assay [2] (setting [8]), 57%; in assay [2] (at 50.0 µM) it was 50.3%. The growth inhibition in assay [3] (setting [7]) was 4%; in assay [3] (setting [8]), 49%; in assay [3] (at 50.0 µM) it was 76.5% (active); in assay [4] (setting [7]) it was 10%; in assay [4] (setting [8]), 51%; in assay [4] (at 50.0 µM), 21.8%. Also, the growth inhibition in assay [5] (setting [7]) was -10%; in assay [5] (setting [8]) it was 64%; in assay [5] (at 50.0 µM) it was 15.1%; in assay [6] (setting [7]), 4%; in assay [6] (setting [8]), 53%; in assay [6] (at 50.0 µM) it was 83.8% (active).

In the case of `O=C1C=CC(=O)N1c1ccc(-c2nc3ccccc3o2)cc1`, the growth inhibition was 66% in assay [1] (setting [7]); 92% (active) in assay [1] (setting [8]); 86.2% (active) in assay [1] (at 50.0 µM); 70% (active) in assay [2] (setting [7]); 91% (active) in assay [2] (setting [8]); 88.9% (active) in assay [2] (at 50.0 µM). In addition, the growth inhibition is 100% (active) in assay [3] (setting [7]); 96% (active) in assay [3] (setting [8]); 91.5% (active) in assay [3] (at 50.0 µM); 81% (active) in assay [4] (setting [7]); 96% (active) in assay [4] (setting [8]); 88% (active) in assay [4] (at 50.0 µM). The growth inhibition in assay [5] (setting [7]) is 100% (active); in assay [5] (setting [8]) it was 87% (active); in assay [5] (at 50.0 µM) it was 88.5% (active); in assay [6] (setting [7]) it was 82% (active); in assay [6] (setting [8]), 90% (active); in assay [6] (at 50.0 µM) it was 90% (active).

Consider `CC([C@H]1CCC2C3CCC4CC5(CC[C@]4(C)C3CC[C@@]21C)c1ccccc1C(=O)N5C)N(C)C` (some centres not stated), for which the growth inhibition in assay [1] (setting [7]) is -11%; in assay [1] (setting [8]), 81% (active); in assay [1] (at 50.0 µM), 83.3% (active); in assay [2] (setting [7]), -11%; in assay [2] (setting [8]) it was 55%; in assay [2] (at 50.0 µM), 89.4% (active). In addition, the growth inhibition in assay [3] (setting [7]) was 11%; in assay [3] (setting [8]), 87% (active); in assay [3] (at 50.0 µM) it was 89.6% (active); in assay [4] (setting [7]) it was 14%; in assay [4] (setting [8]) it was 85% (active); in assay [4] (at 50.0 µM), 73.3% (active). The growth inhibition is 6% in assay [5] (setting [7]); 83% (active) in assay [5] (setting [8]); 86.5% (active) in assay [5] (at 50.0 µM); 18% in assay [6] (setting [7]); 84% (active) in assay [6] (setting [8]); 78.2% (active) in assay [6] (at 50.0 µM).

In the case of `Oc1ccc(CCCCCc2ccc(O)cc2)cc1`, the growth inhibition in assay [1] (setting [7]) is 4%; in assay [1] (setting [8]), 99% (active); in assay [1] (at 50.0 µM), 99.5% (active); in assay [2] (setting [7]), 15%; in assay [2] (setting [8]), 100% (active); in assay [2] (at 50.0 µM) it was 99.6% (active). Further, the growth inhibition in assay [3] (setting [7]) was 17%; in assay [3] (setting [8]), 100% (active); in assay [3] (at 50.0 µM), 99.7% (active); in assay [4] (setting [7]), 1%; in assay [4] (setting [8]), 99% (active); in assay [4] (at 50.0 µM), 99.2% (active). For the same compound, the growth inhibition in assay [5] (setting [7]) was 13%; in assay [5] (setting [8]), 100% (active); in assay [5] (at 50.0 µM), 99.6% (active); in assay [6] (setting [7]), 7%; in assay [6] (setting [8]), 99% (active); in assay [6] (at 50.0 µM) it was 99.5% (active).

Regarding `CCCCCCCCCCCCCCC(O)C[N+](C)(CCO)CCO` (configuration not stated), the growth inhibition in assay [1] (setting [7]) was 29%; in assay [1] (setting [8]), 98% (active); in assay [1] (at 50.0 µM), 86.6% (active); in assay [2] (setting [7]), 22%; in assay [2] (setting [8]), 99% (active); in assay [2] (at 50.0 µM) it was 87.7% (active). In addition, the growth inhibition was 32% in assay [3] (setting [7]); 99% (active) in assay [3] (setting [8]); 88.8% (active) in assay [3] (at 50.0 µM); 10% in assay [4] (setting [7]); 98% (active) in assay [4] (setting [8]); 88.3% (active) in assay [4] (at 50.0 µM). In addition, the growth inhibition in assay [5] (setting [7]) is 28%; in assay [5] (setting [8]), 99% (active); in assay [5] (at 50.0 µM) it was 86% (active); in assay [6] (setting [7]), 32%; in assay [6] (setting [8]), 98% (active); in assay [6] (at 50.0 µM), 88.9% (active).

For the compound `O=C(O)CCC(=O)NNc1ccccc1`, the growth inhibition in assay [1] (setting [7]) is 8%; in assay [1] (setting [8]), 68%; in assay [1] (at 50.0 µM), 57.9%; in assay [2] (setting [7]) it was -1%; in assay [2] (setting [8]), 66%; in assay [2] (at 50.0 µM), 85.9% (active). In addition, the growth inhibition in assay [3] (setting [7]) is 12%; in assay [3] (setting [8]), 58%; in assay [3] (at 50.0 µM) it was 61.9%; in assay [4] (setting [7]), 8%; in assay [4] (setting [8]) it was 81% (active); in assay [4] (at 50.0 µM) it was 83.2% (active). Also, the growth inhibition in assay [5] (setting [7]) is 14%; in assay [5] (setting [8]), 91% (active); in assay [5] (at 50.0 µM) it was 90.3% (active); in assay [6] (setting [7]), 20%; in assay [6] (setting [8]), 94% (active); in assay [6] (at 50.0 µM) it was 86.1% (active).

Turning to `Nc1ccc(CCCCCc2ccc(N)cc2)cc1`, the growth inhibition in assay [1] (setting [7]) was -3%; in assay [1] (setting [8]), 80% (active); in assay [1] (at 50.0 µM) it was 98.6% (active); in assay [2] (setting [7]), -9%; in assay [2] (setting [8]) it was 99% (active); in assay [2] (at 50.0 µM), 99% (active). Further, the growth inhibition was 10% in assay [3] (setting [7]); 96% (active) in assay [3] (setting [8]); 98.9% (active) in assay [3] (at 50.0 µM); 1% in assay [4] (setting [7]); 54% in assay [4] (setting [8]); 98% (active) in assay [4] (at 50.0 µM). The growth inhibition was -6% in assay [5] (setting [7]); 83% (active) in assay [5] (setting [8]); 98.7% (active) in assay [5] (at 50.0 µM); -1% in assay [6] (setting [7]); 98% (active) in assay [6] (setting [8]); 98.7% (active) in assay [6] (at 50.0 µM).

With `C=CCc1cc(C(=O)OCC)cc(OC)c1O`, the growth inhibition in assay [1] (setting [7]) was 78% (active); in assay [1] (setting [8]) it was 97% (active); in assay [1] (at 50.0 µM) it was 5.15%; in assay [2] (setting [7]) it was 22%; in assay [2] (setting [8]), 98% (active); in assay [2] (at 50.0 µM), -1.1%. For the same compound, the growth inhibition is 34% in assay [3] (setting [7]); 91% (active) in assay [3] (setting [8]); 3.9% in assay [3] (at 50.0 µM); 20% in assay [4] (setting [7]); 95% (active) in assay [4] (setting [8]); -23.4% in assay [4] (at 50.0 µM). Moreover, the growth inhibition in assay [5] (setting [7]) was 19%; in assay [5] (setting [8]), 95% (active); in assay [5] (at 50.0 µM), 74% (active); in assay [6] (setting [7]) it was 44%; in assay [6] (setting [8]), 97% (active); in assay [6] (at 50.0 µM) it was -0.35%.
